# Inconclusive results are not listed. The source made the active and inactive calls. Calls come from the whole dose curve; as a rule, active = well fitted activation curve with a large enough effect; inconclusive = small, poorly fitted or top-dose-only effect; inactive = no such curve, though single readings can be large or run the other way.
# Test: qHTS Assay for Identifying a Potential Treatment of Ataxia-Telangiectasia: Hit Validation;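 note: phospho-KAP1 level by AlphaLISA as a proxy for ATM-like kinase activity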; for activity change, positive = activation: 0% is about no effect
# Conditions: Ataxia-telangiectasia cell-based hit validation qHTS, in ATM-null A-T patient fibroblasts; series mostly up to 76.9 µM; activity change, positive = activation: at the top concentration
# Outline: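 hTERT-immortalized A-T patient fibroblasts (F2112) were dosed at up to 76.7 uM final for 60 min at 37C. After a further 30 min incubation, cells were lysed, and phospho-KAP1 was detected by AlphaLISA after 6 hr at 25C.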
# Potency is the fitted concentration of half-maximal effect.
SMILES,"activity change, positive = activation",Potency
CC(C)CN(CC(C)C)C(=O)c1cc2c(=O)n3ccccc3nc2s1,23.6% (inactive),
O=C(CNCc1cccs1)Nc1cc(S(=O)(=O)N2CCCC2)ccc1Cl,6.64% (inactive),
Cc1cc2c(c(=O)o1)C(CCC1CCCCC1)C(C#N)=C(N)O2 (configuration not stated),19.3% (inactive),
Cc1oc2c(c(C)cc3oc(=O)c(CC(=O)NCC(=O)NCC(=O)O)c(C)c32)c1C,,32.8 µM (active)
CCOC(=O)Cn1c(-c2ccccc2)cc(SC)c(C#N)c1=O,-6.94% (inactive),
O=C(C(c1ccccc1)c1ccccc1)N1CC[C@@]2(O)CCCC[C@H]2C1,4.02% (inactive),
COc1ccc(CCn2c(S)nc3ccccc3c2=O)cc1,,26 µM (active)
CC(=O)NNC(=O)CN1C(=O)/C(=C/c2ccccc2)SC1=S,9.09% (inactive),
CCC(=O)c1ccc2c(c1)OCCO2,14.3% (inactive),
COc1ccc(-c2nc3n(c2C)Cc2ccccc2-3)cc1,-24.9% (inactive),
CCc1oc(C(=O)OC)cc1CSC(=N)N,1.2% (inactive),
CNC(=O)c1ccc(-c2cc3onc(-c4ccccc4)c3c(=O)n2C)cc1,15.7% (inactive),
Clc1cccc(Cl)c1CSc1nnc(-c2ccncc2)s1,17.4% (inactive),
CC(=O)Nc1ccc(NC2=CC(=O)c3ccccc3C2=O)cc1,-33% (inactive),
Cc1[nH]c2c(C)cccc2c1CN1CCC(CO)(Cc2ccccc2)CC1,,1.16 µM (active)
CCOc1ccc(C(=O)NC(=S)Nc2cccnc2)cc1[N+](=O)[O-],19.7% (inactive),
CN1C[C@@H]2C(c3ccccc3)C3(c4ccccc4)CC2(C3)[C@H]1c1ccccc1 (some centres not stated),,18.4 µM (active)
